We go through four molecules from PubChem BioAssay (EPA / NIEHS).

Several values for one entry are separate records, joined by “and”; a condition that tells them apart may be missing. Identical values can stand only once. Inconclusive results are not listed. A structure can be active in one record and inactive in another. Activity calls are given as the source filed them. How the source made its calls: active means hit-call score of the fitted dose curve at least 0.9, where 1 is the maximum; inconclusive means response in the unintended direction; inactive means score below 0.9.

Assay [1] concerns the target frog Thyroid hormone Receptor alpha (TRa), thra-a (gene 397942) (UniProt P15204). Put plainly: ATG_frTRa_XSP1: Attagene TRANS-FACTORIAL Multi-Species (XSP1) HepG2 Assay for frog Thyroid hormone Receptor alpha (TRa) (AID 2283804). The procedure, abridged:
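HepG2 cells transiently transfected with frog TRa-GAL4 chimeric reporter units, dosed 24 hr with 3 nM 6-alpha-fluorotestosterone present; reporter mRNA quantified by RT-PCR, fluorescent labelling and capillary electrophoresis, gain of signal versus DMSO.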

The test system of assay [2] is turtle Thyroid Hormone Receptor, alpha (TRa), gene 101949057. Nature of the assay: ATG_trTRa_XSP1: Attagene TRANS-FACTORIAL Multi-Species (XSP1) HepG2 Assay for turtle Thyroid Hormone Receptor, alpha (TRa) (AID 2283806). Put shortly:
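HepG2 cells transiently transfected with GAL4-UAS reporter units and chimeric receptor-Gal4 constructs, with 3 nM 6-alpha-fluorotestosterone present. Reporter mRNA was quantified 24 h after dosing by RT-PCR, 6-FAM labelling and capillary electrophoresis; gain of signal versus DMSO.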

Assay [3] has as its target zebrafish Thyroid Hormone Receptor beta (TRb), thrb (gene 30607) (UniProt Q9PVE4). Nature of the assay: ATG_zfTRb_XSP1: Attagene TRANS-FACTORIAL Multi-Species (XSP1) HepG2 Assay for zebrafish Thyroid Hormone Receptor beta (TRb) (AID 2283809). Put shortly: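 HepG2 cells transiently transfected with multiplexed GAL4-UAS reporter units expressing chimeric zebrafish TRb–Gal4. Dosed 24 h with 3 nM 6-alpha-fluorotestosterone present; reporter mRNA measured by RT-PCR, HpaI digestion and capillary electrophoresis; gain of signal versus DMSO.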

A short description of assay [4]: ATG_XTT_Cytotoxicity_XSP1: Cytotoxicity Assessment in the Attagene TRANS-FACTORIAL Multi-Species (XSP1) HepG2 Assay (AID 2283810). The procedure, abridged: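 XTT viability readout taken at 24 hours post-dosing in HepG2 liver cells co-treated with 3 nM 6-alpha-fluorotestosterone. Signal loss relative to DMSO controls reflects cytotoxicity.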
A short description of assay [5]: ATG_M_06_XSP2: Attagene TRANS-FACTORIAL Multi-Species (XSP2) HepG2 Assay for M06 Transcription Factor (Internal Marker) (AID 2283811).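 Further: hits are increases in signal above the DMSO baseline.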 Put shortly: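 HepG2 cells transiently transfected with GAL4-UAS multiple reporter units, medium containing 3 nM 6-alpha-fluorotestosterone and 1.5 nM norgestrel; reporter mRNA measured 24 hours post-dosing by RT-PCR and capillary electrophoresis. Internal background marker, gain of signal vs DMSO.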

The subject of assay [6] is turtle Estrogen Receptor (ERa), gene 101933533. Nature of the assay: ATG_trERa_XSP2: Attagene TRANS-FACTORIAL Multi-Species (XSP2) HepG2 Assay for turtle Estrogen Receptor (ERa) (AID 2283812).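 Further: human HepG2 liver cells transiently expressing turtle ERa-Gal4 chimeric receptor; actives raise reporter signal above DMSO so AC50 reflects agonist activity.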 Put shortly: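 HepG2 cells transiently transfected with GAL4-UAS reporter units expressing turtle ERa-Gal4 chimera. Reporter mRNA measured after 24 h dosing by RT-PCR, fluorescent labelling and capillary electrophoresis; gain of signal fitted versus DMSO.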

Assay [7] has as its target Estrogen receptor beta (Homo sapiens) (UniProt Q92731). Put plainly: ATG_hERb_XSP2: Attagene TRANS-FACTORIAL Multi-Species (XSP2) HepG2 Assay for human Estrogen Receptor (ERb) (AID 2283813).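 Further: actives raise reporter mRNA above DMSO so AC50 reflects agonist induction.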 The procedure, abridged:
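HepG2 cells transiently transfected with GAL4-UAS reporter units and chimeric human ERb-Gal4, 24 h exposure. Reporter mRNA quantified by RT-PCR with FAM labelling, HpaI digestion and capillary electrophoresis; gain of signal versus DMSO.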

Assay [8] concerns the target zebrafish Estrogen Receptor (ER1), esr1 (gene 259252) (UniProt P57717). Put plainly: ATG_zfER1_XSP2: Attagene TRANS-FACTORIAL Multi-Species (XSP2) HepG2 Assay for zebrafish Estrogen Receptor (ER1) (AID 2283816). Put shortly:
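HepG2 cells transiently transfected with a GAL4-UAS reporter and a chimeric zebrafish ER1-Gal4 construct, dosed 24 h. Reporter mRNA quantified by RT-PCR, labelling, HpaI digestion and capillary electrophoresis, relative to DMSO.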

Assay [9] addresses chicken Estrogen Receptor (ERa), ESR1 (gene 396099) (UniProt P06212). Put plainly: ATG_chERa_XSP2: Attagene TRANS-FACTORIAL Multi-Species (XSP2) HepG2 Assay for chicken Estrogen Receptor (ERa) (AID 2283817).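 Further: actives raise reporter signal above DMSO so AC50 reflects ER activation.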 Put shortly: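 Transiently transfected HepG2 cells expressing chimeric chicken ERa-GAL4 reporter units, dosed 24 h with 3 nM 6-alpha-fluorotestosterone and 1.5 nM norgestrel present. Reporter mRNA measured by RT-PCR and capillary electrophoresis; gain-of-signal fitted relative to DMSO.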

Assay [10] has as its system zebrafish Estrogen Receptor (ER2a), gene 317734. Nature of the assay: ATG_zfER2a_XSP2: Attagene TRANS-FACTORIAL Multi-Species (XSP2) HepG2 Assay for zebrafish Estrogen Receptor (ER2a) (AID 2283818).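 Further: hits raise reporter mRNA so AC50 reflects activation of zebrafish ER2a.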 The procedure, abridged:
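HepG2 cells transiently transfected with GAL4-UAS reporter units and chimeric zebrafish ER2a-Gal4, exposed 24 h; medium contains 3 nM 6-alpha-fluorotestosterone and 1.5 nM norgestrel. Reporter mRNA quantified by RT-PCR, HpaI digestion, capillary electrophoresis; gain versus DMSO.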

In assay [11] the test system is chicken Androgen Receptor (AR), gene 422165. Nature of the assay: ATG_chAR_XSP2: Attagene TRANS-FACTORIAL Multi-Species (XSP2) HepG2 Assay for chicken Androgen Receptor (AR) (AID 2283819).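 Further: hits raise reporter mRNA above DMSO so potency is for activation.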 The procedure, abridged:
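HepG2 cells transiently transfected with chicken AR–GAL4 chimeric reporter constructs, stimulated with 3 nM 6-alpha-fluorotestosterone plus 1.5 nM norgestrel, dosed 24 h. Reporter mRNA quantified by RT-PCR and capillary electrophoresis; gain of signal fitted versus DMSO.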

For assay [12], the system named is frog Estrogen Receptor (ER), gene 398734. Nature of the assay: ATG_frER1_XSP2: Attagene TRANS-FACTORIAL Multi-Species (XSP2) HepG2 Assay for frog Estrogen Receptor (ER) (AID 2283821).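 Further: hits raise reporter mRNA above DMSO baseline so potency means agonist or activator.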 Put shortly:
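HepG2 cells transiently transfected with GAL4-UAS reporter units expressing a chimeric frog ER-Gal4 protein; 24 h exposure. Reporter mRNA quantified by RT-PCR, fluorescent labelling and capillary electrophoresis; gain of signal fitted against DMSO baseline.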

The subject of assay [13] is zebrafish Estrogen Receptor (ER2b), gene 317733. Put plainly: ATG_zfER2b_XSP2: Attagene TRANS-FACTORIAL Multi-Species (XSP2) HepG2 Assay for zebrafish Estrogen Receptor (ER2b) (AID 2283823).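 Further: fitted upward as reporter gain over DMSO so potency reflects activation.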 The procedure, abridged:
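Read-out: fluorescent reporter mRNA, measured by RT-PCR then capillary electrophoresis after HpaI digestion. HepG2 cells carried transiently transfected multi-reporter TRANS constructs (NR-Gal4 chimeras); 24 h chemical exposure; activity scored upward versus DMSO control.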

The target of assay [14] is Estrogen receptor (Homo sapiens) (UniProt P03372). Put plainly: ATG_hERa_XSP2: Attagene TRANS-FACTORIAL Multi-Species (XSP2) HepG2 Assay for human Estrogen Receptor (ERa) (AID 2283827). The procedure, abridged:
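HepG2 cells transiently transfected with multiplexed GAL4-UAS reporters driven by chimeric receptor-Gal4 proteins, dosed 24 h with 3 nM 6-alpha-fluorotestosterone and 1.5 nM norgestrel present. Reporter mRNA by RT-PCR and capillary electrophoresis; gain-of-signal fit versus DMSO.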

Assay [15] concerns frog Estrogen Receptor (ER2), gene 100174814. Nature of the assay: ATG_frER2_XSP2: Attagene TRANS-FACTORIAL Multi-Species (XSP2) HepG2 Assay for frog Estrogen Receptor (ER2) (AID 2283828). Put shortly: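 HepG2 cells transiently transfected with multiplexed GAL4-UAS reporter units expressing chimeric frog ER2–Gal4 protein; reporter mRNA measured 24 h after chemical dosing by RT-PCR, fluorescent labeling and capillary electrophoresis. Gain-of-signal fitted relative to DMSO baseline.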

In assay [16] the target is Peroxisome proliferator-activated receptor gamma (Homo sapiens) (UniProt P37231). Nature of the assay: ATG_hPPARg_XSP2: Attagene TRANS-FACTORIAL Multi-Species (XSP2) HepG2 Assay for human Peroxisome Proliferator-activated Receptor gamma (PPARg) (AID 2283829).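 Further: actives raise reporter mRNA above DMSO so AC50 reflects PPARg activation.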 The procedure, abridged: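 HepG2 cells transiently transfected with multiplexed GAL4-UAS reporter units for chimeric NR-Gal4 receptors, dosed 24 h. Reporter mRNA quantified by RT-PCR, 6-FAM labeling, HpaI digestion and capillary electrophoresis; gain-of-signal fitted against DMSO baseline.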
Peroxisome proliferator-activated receptor gamma (Homo sapiens), sequence (P37231 whole entry, looked up, the tested form may be a part): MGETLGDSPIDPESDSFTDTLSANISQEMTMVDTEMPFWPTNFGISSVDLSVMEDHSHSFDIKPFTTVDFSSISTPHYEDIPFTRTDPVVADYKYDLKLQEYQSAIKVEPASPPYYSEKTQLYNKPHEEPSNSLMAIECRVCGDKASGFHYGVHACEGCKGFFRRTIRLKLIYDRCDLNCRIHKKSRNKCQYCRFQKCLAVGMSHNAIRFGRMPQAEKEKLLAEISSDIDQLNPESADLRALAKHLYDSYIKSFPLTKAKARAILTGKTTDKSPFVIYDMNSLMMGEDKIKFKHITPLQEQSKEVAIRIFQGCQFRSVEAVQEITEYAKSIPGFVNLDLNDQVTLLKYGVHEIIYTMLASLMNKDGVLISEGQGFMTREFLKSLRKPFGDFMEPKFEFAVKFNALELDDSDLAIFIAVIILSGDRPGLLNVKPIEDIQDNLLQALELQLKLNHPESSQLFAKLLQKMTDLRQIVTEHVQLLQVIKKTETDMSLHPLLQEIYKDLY

Assay [17] deals with mouse Peroxisome Proliferator-activated Receptor gamma (PPARg), Pparg (gene 19016) (UniProt P37238). Nature of the assay: ATG_mPPARg_XSP2: Attagene TRANS-FACTORIAL Multi-Species (XSP2) HepG2 Assay for mouse Peroxisome Proliferator-activated Receptor gamma (PPARg) (AID 2283830).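 Further: hits are gains in reporter mRNA above DMSO so AC50 marks activation.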 Put shortly:
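HepG2 cells transiently transfected with GAL4-UAS reporter units for chimeric NR-Gal4 proteins including mouse PPARg, exposed 24 h; medium contained 3 nM 6-alpha-fluorotestosterone and 1.5 nM norgestrel. Reporter mRNA quantified by RT-PCR, HpaI digestion and capillary electrophoresis, vs DMSO.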

For assay [18], the target named is GAL4 Transcription Factor (Internal Marker), GAL4 (gene 855828) (UniProt P04386). Put plainly: ATG_GAL4_XSP2: Attagene TRANS-FACTORIAL Multi-Species (XSP2) HepG2 Assay for GAL4 Transcription Factor (Internal Marker) (AID 2283814).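 Further: GAL4 reporter mRNA background control in MRTU transfected cells not a receptor target.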 The procedure, abridged:
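HepG2 cells transiently transfected with GAL4-UAS reporter units, stimulated with 3 nM 6-alpha-fluorotestosterone plus 1.5 nM norgestrel, dosed 24 h. Reporter mRNA by RT-PCR/capillary electrophoresis; gain-of-signal fit versus DMSO, background control.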

Assay [19] relates to zebrafish Androgen Receptor (AR), gene 100005148. Nature of the assay: ATG_zfAR_XSP2: Attagene TRANS-FACTORIAL Multi-Species (XSP2) HepG2 Assay for zebrafish Androgen Receptor (AR) (AID 2283825).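 Further: hits raise reporter mRNA above DMSO so AC50 reflects agonist-type gain.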 The procedure, abridged: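 Zebrafish AR–GAL4 chimera transiently expressed with GAL4-UAS reporter in HepG2 cells, co-stimulated with 3 nM 6-alpha-fluorotestosterone and 1.5 nM norgestrel; 24 h dosing, reporter mRNA read by RT-PCR/capillary electrophoresis versus DMSO.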

Assay [20] concerns frog Androgen Receptor (AR), gene 399456. Put plainly: ATG_frAR_XSP2: Attagene TRANS-FACTORIAL Multi-Species (XSP2) HepG2 Assay for frog Androgen Receptor (AR) (AID 2283824).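 Further: actives raise reporter signal above DMSO so AC50 reflects agonist-like induction.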 The procedure, abridged: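 HepG2 cells transiently transfected with GAL4-UAS reporter units and frog (Xenopus laevis) AR-Gal4 chimera; reporter mRNA measured 24 h after dosing by RT-PCR and capillary electrophoresis. Gain of signal fitted relative to DMSO baseline.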

zebrafish Estrogen Receptor (ER1), esr1 (gene 259252), sequence (P57717 whole entry, looked up, the tested form may be a part): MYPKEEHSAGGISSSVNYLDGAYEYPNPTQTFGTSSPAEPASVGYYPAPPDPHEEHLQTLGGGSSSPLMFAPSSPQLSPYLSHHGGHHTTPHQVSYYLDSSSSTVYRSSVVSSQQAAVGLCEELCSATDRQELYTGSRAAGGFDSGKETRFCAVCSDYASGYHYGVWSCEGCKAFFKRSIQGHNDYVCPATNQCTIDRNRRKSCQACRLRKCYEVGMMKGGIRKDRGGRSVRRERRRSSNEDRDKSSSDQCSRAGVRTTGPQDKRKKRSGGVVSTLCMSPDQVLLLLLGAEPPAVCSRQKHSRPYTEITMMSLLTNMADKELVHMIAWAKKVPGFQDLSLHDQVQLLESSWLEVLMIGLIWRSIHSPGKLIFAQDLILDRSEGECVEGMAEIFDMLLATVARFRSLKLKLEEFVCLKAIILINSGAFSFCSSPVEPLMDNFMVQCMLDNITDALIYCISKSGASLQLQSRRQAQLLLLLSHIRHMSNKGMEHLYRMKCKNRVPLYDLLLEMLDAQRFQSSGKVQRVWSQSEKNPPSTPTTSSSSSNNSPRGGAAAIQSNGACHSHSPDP
chicken Estrogen Receptor (ERa), ESR1 (gene 396099), sequence (P06212 whole entry, looked up, the tested form may be a part): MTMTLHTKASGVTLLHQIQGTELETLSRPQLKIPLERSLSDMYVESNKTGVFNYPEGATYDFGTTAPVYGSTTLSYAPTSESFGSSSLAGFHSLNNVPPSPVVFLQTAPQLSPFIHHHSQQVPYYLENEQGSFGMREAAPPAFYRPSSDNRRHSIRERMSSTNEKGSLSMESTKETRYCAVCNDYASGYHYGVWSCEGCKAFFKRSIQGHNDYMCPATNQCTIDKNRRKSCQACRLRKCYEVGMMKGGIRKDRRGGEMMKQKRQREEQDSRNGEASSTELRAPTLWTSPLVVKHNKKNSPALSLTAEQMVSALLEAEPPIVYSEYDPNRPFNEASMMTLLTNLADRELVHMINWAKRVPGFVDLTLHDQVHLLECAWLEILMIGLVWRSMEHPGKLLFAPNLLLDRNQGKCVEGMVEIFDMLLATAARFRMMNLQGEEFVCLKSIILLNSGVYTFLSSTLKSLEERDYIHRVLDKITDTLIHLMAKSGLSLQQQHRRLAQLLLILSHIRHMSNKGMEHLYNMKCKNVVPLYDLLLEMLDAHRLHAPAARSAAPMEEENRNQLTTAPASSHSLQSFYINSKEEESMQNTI
Estrogen receptor (Homo sapiens), sequence (P03372 whole entry, looked up, the tested form may be a part): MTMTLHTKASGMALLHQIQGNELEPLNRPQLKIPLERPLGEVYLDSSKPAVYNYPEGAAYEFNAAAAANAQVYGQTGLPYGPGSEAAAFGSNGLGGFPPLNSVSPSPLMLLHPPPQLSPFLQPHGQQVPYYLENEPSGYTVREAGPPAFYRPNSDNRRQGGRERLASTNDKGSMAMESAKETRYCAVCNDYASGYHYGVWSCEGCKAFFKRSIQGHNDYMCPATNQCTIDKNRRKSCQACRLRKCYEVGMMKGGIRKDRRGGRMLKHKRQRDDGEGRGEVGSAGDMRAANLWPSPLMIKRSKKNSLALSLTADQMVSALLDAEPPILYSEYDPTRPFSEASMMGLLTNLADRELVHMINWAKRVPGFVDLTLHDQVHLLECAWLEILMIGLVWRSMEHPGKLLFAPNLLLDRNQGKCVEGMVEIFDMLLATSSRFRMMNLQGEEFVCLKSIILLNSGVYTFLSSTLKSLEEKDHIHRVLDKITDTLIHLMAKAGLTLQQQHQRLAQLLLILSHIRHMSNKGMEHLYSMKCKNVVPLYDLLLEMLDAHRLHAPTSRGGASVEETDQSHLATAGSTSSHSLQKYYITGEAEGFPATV
mouse Peroxisome Proliferator-activated Receptor gamma (PPARg), Pparg (gene 19016), sequence (P37238 whole entry, looked up, the tested form may be a part): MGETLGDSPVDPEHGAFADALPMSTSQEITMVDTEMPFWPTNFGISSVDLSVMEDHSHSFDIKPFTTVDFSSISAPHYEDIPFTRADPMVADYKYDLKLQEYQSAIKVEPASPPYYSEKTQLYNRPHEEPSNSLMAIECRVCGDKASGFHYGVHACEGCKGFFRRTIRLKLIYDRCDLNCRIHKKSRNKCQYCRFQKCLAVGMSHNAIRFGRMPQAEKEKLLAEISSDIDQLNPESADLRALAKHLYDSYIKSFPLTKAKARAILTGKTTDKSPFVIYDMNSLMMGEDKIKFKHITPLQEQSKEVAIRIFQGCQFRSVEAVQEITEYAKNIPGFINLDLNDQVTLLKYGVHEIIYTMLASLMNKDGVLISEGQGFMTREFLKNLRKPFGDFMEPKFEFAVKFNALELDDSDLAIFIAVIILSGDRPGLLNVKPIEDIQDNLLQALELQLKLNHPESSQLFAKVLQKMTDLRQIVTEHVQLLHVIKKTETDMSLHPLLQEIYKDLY
GAL4 Transcription Factor (Internal Marker), GAL4 (gene 855828), sequence (P04386 whole entry, looked up, the tested form may be a part): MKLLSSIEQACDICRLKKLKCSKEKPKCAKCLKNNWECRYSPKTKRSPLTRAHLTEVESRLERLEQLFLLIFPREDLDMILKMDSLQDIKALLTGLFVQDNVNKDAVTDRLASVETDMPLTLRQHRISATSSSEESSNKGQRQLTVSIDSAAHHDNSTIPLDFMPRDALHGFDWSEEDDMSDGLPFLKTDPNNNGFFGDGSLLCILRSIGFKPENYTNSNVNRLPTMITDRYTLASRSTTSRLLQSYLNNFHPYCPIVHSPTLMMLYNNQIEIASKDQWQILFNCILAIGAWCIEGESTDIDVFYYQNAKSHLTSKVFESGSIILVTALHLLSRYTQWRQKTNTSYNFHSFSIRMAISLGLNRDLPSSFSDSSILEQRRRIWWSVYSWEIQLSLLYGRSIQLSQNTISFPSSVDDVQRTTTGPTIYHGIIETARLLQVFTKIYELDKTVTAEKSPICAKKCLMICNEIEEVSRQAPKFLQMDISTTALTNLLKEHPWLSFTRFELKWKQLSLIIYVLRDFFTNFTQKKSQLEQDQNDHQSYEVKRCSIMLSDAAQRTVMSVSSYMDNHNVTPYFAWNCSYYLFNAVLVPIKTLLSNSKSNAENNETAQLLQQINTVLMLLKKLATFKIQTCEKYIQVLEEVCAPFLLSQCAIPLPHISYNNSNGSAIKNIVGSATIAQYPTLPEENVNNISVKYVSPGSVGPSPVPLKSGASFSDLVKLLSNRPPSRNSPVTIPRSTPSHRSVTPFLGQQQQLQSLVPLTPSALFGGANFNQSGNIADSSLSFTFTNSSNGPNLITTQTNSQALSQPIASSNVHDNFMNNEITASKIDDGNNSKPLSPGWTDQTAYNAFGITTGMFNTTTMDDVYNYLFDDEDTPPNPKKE
Estrogen receptor beta (Homo sapiens), sequence (Q92731 whole entry, looked up, the tested form may be a part): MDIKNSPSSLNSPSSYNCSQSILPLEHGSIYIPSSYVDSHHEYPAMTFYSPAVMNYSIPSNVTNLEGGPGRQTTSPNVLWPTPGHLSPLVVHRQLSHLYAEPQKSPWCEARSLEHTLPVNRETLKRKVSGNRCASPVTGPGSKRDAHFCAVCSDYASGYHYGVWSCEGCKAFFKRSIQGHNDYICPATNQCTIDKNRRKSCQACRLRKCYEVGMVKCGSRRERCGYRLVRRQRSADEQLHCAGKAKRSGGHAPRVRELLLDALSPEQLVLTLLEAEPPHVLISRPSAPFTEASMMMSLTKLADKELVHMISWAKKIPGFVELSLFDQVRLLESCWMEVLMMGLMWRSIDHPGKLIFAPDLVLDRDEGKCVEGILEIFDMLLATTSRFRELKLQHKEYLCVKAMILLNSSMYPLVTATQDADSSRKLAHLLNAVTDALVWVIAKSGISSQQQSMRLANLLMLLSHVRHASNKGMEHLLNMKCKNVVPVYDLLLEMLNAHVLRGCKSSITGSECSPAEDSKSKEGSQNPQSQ
frog Thyroid hormone Receptor alpha (TRa), thra-a (gene 397942), sequence (P15204 whole entry, looked up, the tested form may be a part): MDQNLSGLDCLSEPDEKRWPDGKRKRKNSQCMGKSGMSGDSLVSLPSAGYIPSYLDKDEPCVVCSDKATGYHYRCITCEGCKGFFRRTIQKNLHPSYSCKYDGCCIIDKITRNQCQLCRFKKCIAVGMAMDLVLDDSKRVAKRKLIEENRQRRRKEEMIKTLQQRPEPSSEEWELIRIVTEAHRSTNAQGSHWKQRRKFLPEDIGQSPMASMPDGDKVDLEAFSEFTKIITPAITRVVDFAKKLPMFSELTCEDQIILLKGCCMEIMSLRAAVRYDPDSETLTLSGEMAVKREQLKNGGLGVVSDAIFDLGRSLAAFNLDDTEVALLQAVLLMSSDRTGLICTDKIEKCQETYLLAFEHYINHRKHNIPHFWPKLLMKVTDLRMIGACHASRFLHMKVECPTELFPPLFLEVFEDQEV
zebrafish Thyroid Hormone Receptor beta (TRb), thrb (gene 30607), sequence (Q9PVE4 whole entry, looked up, the tested form may be a part): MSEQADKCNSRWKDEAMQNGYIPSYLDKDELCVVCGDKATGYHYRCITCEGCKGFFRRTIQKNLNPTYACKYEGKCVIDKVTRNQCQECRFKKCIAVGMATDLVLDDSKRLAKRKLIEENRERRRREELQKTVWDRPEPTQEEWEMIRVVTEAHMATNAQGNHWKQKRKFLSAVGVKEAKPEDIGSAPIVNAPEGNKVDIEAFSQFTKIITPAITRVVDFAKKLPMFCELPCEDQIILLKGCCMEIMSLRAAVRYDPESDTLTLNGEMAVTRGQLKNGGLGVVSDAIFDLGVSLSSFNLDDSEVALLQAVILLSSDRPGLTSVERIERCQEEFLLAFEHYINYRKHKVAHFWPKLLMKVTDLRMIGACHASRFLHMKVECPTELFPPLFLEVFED

Consider `CC(C)(C)c1cc(O)c(C(C)(C)C)cc1O`, for which the result in assay [1], in assay [2], in assay [3], in [4], in assay [5] and in assay [6] was inactive. For the same molecule, the molecule was called inactive in [7], in assay [8], in assay [9], in assay [10], in [11] and in [12]. Moreover, the outcome in assay [14] and in assay [15] was inactive. The results for the AC50 in assay [13], in assay [16] and in [17] were 49.3 µM (active), 42.7 µM (active) and 57.5 µM (active), respectively.

Turning to `CC(=O)C(C)=CC1C(C)=CCCC1(C)C` (configuration not stated), the molecule was called inactive in assay [5], in assay [18], in [8] and in assay [16]. For the same molecule, the AC50 in assay [6] was 29.9 µM (active) and 25.5 µM (active); in [8], 34.2 µM (active); in assay [9], 19.8 µM (active) and 14 µM (active); in assay [10], 15 µM (active) and 19.8 µM (active); in assay [12] it was 27.3 µM (active) and 27.2 µM (active); in assay [13], 32 µM (active) and 29.8 µM (active). For the same molecule, the AC50 in assay [14] is 19.8 µM (active) and 21.3 µM (active); in assay [15], 27.7 µM (active) and 14.7 µM (active); in assay [16] it was 64.4 µM (active); in assay [17], 146 µM (active) and 25.2 µM (active).

Regarding `C=CCOC(=O)c1ccccc1C(=O)OCC=C`, the molecule was called inactive in [5], in assay [18], in assay [8], in [9], in assay [10] and in [11]. The call in assay [12], in assay [19], in assay [15], in [16] and in assay [17] was inactive. For the same molecule, the AC50 in assay [6] was 74.3 µM (active) and 100 µM (active); in assay [9] it was 62.3 µM (active); in assay [13], 139 µM (active) and 78.9 µM (active); in [14] it was 53.5 µM (active) and 100 µM (active); in [15], 51.2 µM (active); in assay [16] it was 43.7 µM (active). The half-maximal activity concentration (AC50) in assay [17] was 44.1 µM (active).

For `CCCc1cc(=O)[nH]c(=S)[nH]1`, the molecule was called inactive in [8], in assay [12], in assay [13], in assay [20], in assay [19] and in assay [14]. Further, the molecule was classed as inactive in assay [16] and in assay [17].

The term AC50 denotes the midpoint of the concentration-response curve, whichever way the signal moves.
